Measurements as given in PubChem BioAssay (Tox21).
Records with an inconclusive call do not appear. Activity calls are given as the source filed them. Calls come from the whole dose curve; as a rule, active = well fitted activation curve with a large enough effect in the repeat runs; inconclusive = weak or mixed curves; inactive = flat fitted curve, though single readings scatter.

Assay: A CellTox Green Cytotoxicity Assay to monitor cytotoxicity in HEK293 cells - 16 hour (AID 1224888); note: nearly all actives have a fitted effect of over 35% in size
Conditions: CellTox Green fluorescence; series mostly up to 76.8 µM; activity change: at the top concentration
Description: National Center for Advancing Translational Sciences [NCATS]
NIH Chemical Genomics Center [NCGC]
U.S. Environmental Protection Agency [EPA]
National Institutes of Environmental Health Sciences [NIEHS]
National Toxicology Program [NTP]
Cell-based models are critical for drug discovery. Determining the natural cytotoxic effects resulting from test compounds is an essential research activity. A CellTox Green Cytotoxicity Assay to monitor cytotoxicity in real time of continues cell culture during 40 hours of the compound treatment was used to screen Tox21 10K library compounds in Hek293 cells. CellTox Green Cytotoxicity Assay is a nonlytic, homogeneous, biofluorescent method to measure cytotoxicity in cell culture after experimental manipulation. The assay system uses a proprietary asymmetric cyanine dye that is excluded from viable cells but preferentially stains the dead cell's DNA. […] Viable cells produce no appreciable increases in fluorescence. Therefore, the fluorescence signal produced by the binding interaction with dead cell DNA is proportional to cytotoxicity.
The mixture of Hek293 cell suspension and reagents were dispensed at 600cells/6 ul/well in 1536-well tissue culture treated black solid bottom plates using a Multidrop dispenser. After the assay plates were incubated at a 37 C/5% CO2 incubator for 5 hours, 23 nL of compounds dissolved in DMSO, positive and negative controls was transferred to the assay plate by a pintool work station. The plates were incubated at 37 C for 40 hours. The fluorescence intensity were measured at 0h, 8h, 16h, 24h, 32h and 40h time points using ViewLux plate reader during compound treatment.
% is set by controls: 0 for no effect and ±100 for the full control effect; potency is the fitted concentration of half-maximal effect.

| SMILES | activity change | Potency |
| --- | --- | --- |
| CNC(=O)c1cnn(-c2nc(N)c3ncn([C@@H]4O[C@H](CO)[C@@H](O)[C@H]4O)c3n2)c1 | 0.758% [at 35.3 µM, stronger effect = higher value] (inactive) |  |
| CN1C[C@H](C(=O)N[C@]2(C)O[C@@]3(O)[C@@H]4CCCN4C(=O)[C@H](Cc4ccccc4)N3C2=O)C[C@@H]2c3cccc4[nH]cc(c34)C[C@H]21 | -1.88% [at 35.3 µM, stronger effect = higher value] (inactive) |  |
| C[C@@H](CN(C)C)CN1c2ccccc2Sc2ccccc21 | 10.6% [at 35.3 µM, stronger effect = higher value] (inactive) |  |
| O=C1c2ccccc2C(=O)C1c1nc2ccccc2c(Br)c1O | 26% (inactive) |  |
| N#CCCN(CCO)CCO | -1.65% (inactive) |  |
| CCOc1cccc(-n2cc(C(=O)N3CCN(c4cc(C(=O)O)c5ccccc5c4)CC3)nc2-c2ccc(C)cc2)c1 | 13.3% (inactive) |  |
| CC(=O)NC1(c2cccc(F)c2)CCN(CC[C@@]2(c3ccc(Cl)c(Cl)c3)CN(c3ccccc3)C(=O)CO2)CC1 | 3.16% (inactive) |  |
| C=COCC(C)C | -34.3% (inactive) |  |
| COc1ccccc1N1CCN(CC(O)COc2cccc3ccccc23)CC1 (stereo not given) | 2.25% [at 35.3 µM, stronger effect = higher value] (inactive) |  |
| CC1CC(OC(=O)C(O)c2ccccc2)CC(C)(C)N1C (stereo not given) | 5.55% [at 35.3 µM, stronger effect = higher value] (inactive) |  |
| CCN(CC)CCNC(=O)COc1ccc(OC)cc1 | 1.42% [at 35.3 µM, stronger effect = higher value] (inactive) |  |
| c1ccc2c(c1)CCc1ccccc1N2 | 10% [at 35.3 µM, stronger effect = higher value] (inactive) |  |
| CCOC(C)=O | -2.82% (inactive) |  |
| C[C@@H](O)[C@H]1C(=O)N2C(C(=O)O)=C([C@H]3CCCO3)S[C@H]12 | 1.65% [at 35.3 µM, stronger effect = higher value] (inactive) |  |
| CCCCCCCCOc1ccc(C(=O)O)cc1 | -13.7% (inactive) |  |
| O=C1c2ccccc2C(=O)C1(O)O | -2.26% (inactive) |  |
| CCOC(=O)c1ccccc1C(=C1C=C(Br)C(=O)C(Br)=C1)c1cc(Br)c(O)c(Br)c1 | 2.33% [at 35.3 µM, stronger effect = higher value] (inactive) |  |
| CC1(CN2CCC(n3c(=O)[nH]c4ccccc43)CC2)OCc2ccccc2-n2cccc21 (stereo not given) | 17.6% [at 35.3 µM, stronger effect = higher value] (inactive) |  |
| N#[N+]c1ccc2c(S(=O)(=O)[O-])cccc2c1O | -8.85% (inactive) |  |
| C1C[C@@H]2[C@H]3CC[C@H](C3)[C@@H]2C1 | 4.71% (inactive) |  |

| SMILES | activity change | Potency |
| --- | --- | --- |
| COc1cc(Nc2c(C#N)cnc3cc(OCCCN4CCN(C)CC4)c(OC)cc23)c(Cl)cc1Cl | 6.68% [at 35.3 µM, stronger effect = higher value] (inactive) |  |
| OC(CCN1CCCC1)(c1ccccc1)C1CCCCC1 (stereo not given) | 0.167% [at 35.3 µM, stronger effect = higher value] (inactive) |  |
| Cc1cc2c(OCC(CNC(C)(C)C)OC(=O)c3ccccc3)cccc2[nH]1 (stereo not given) | 4.64% [at 35.3 µM, stronger effect = higher value] (inactive) |  |
| CCCCCCNC(=O)n1cc(F)c(=O)[nH]c1=O | -3.81% [at 35.3 µM, stronger effect = higher value] (inactive) |  |
| CCC1CO1 (stereo not given) | 1.15% (inactive) |  |
| CCOC(=O)[C@H](CCc1ccccc1)N[C@@H](C)C(=O)N(CC(=O)O)C1Cc2ccccc2C1 | 1.1% [at 35.3 µM, stronger effect = higher value] (inactive) |  |
| CCCCCC[C@@H](O)C/C=C\CCCCCCCC(=O)OCC(O)CO (stereo not given in full) | -1.09% (inactive) |  |
| O=c1cc(-c2ccccc2)oc2cc(O)cc(O)c12 | -10.3% (inactive) |  |
| O=[N+]([O-])c1ccc(O/N=C/c2cc(Br)c(O)c(Br)c2)c([N+](=O)[O-])c1 | -4.03% (inactive) |  |
| Nc1nc2ccc([N+](=O)[O-])cc2s1 | 1.6% (inactive) |  |
| Oc1cccc(Nc2ccccc2)c1 | 2.11% (inactive) |  |
| C/C=C\C/C=C/CCCCCCCCOC(C)=O | -1.03% (inactive) |  |
| COc1cc(N)c(Cl)cc1C(=O)NC1CCN(CCCOc2ccc(F)cc2)CC1OC (stereo not given) | -1.23% [at 35.3 µM, stronger effect = higher value] (inactive) |  |
| O=C1NC(=O)c2cc([N+](=O)[O-])ccc21 | 14.6% (inactive) |  |
| CN(C)CCN1C(=O)c2ccccc2N(C)c2ccccc21 | 4.92% [at 35.3 µM, stronger effect = higher value] (inactive) |  |
| c1ccc2sc(SN(C3CCCCC3)C3CCCCC3)nc2c1 | 1.84% (inactive) |  |
| COc1ccc(OC(=O)N(CC(=O)O)Cc2ccc(OCCc3nc(-c4ccccc4)oc3C)cc2)cc1 | 4.74% [at 35.3 µM, stronger effect = higher value] (inactive) |  |
| Oc1cc2c(cc1O)[C@H]1c3ccc(O)c(O)c3OC[C@@]1(O)C2 |  | 49.6 µM (active) |
| O=C(O)CCc1nc(-c2ccccc2)c(-c2ccccc2)o1 | -13.9% [at 35.3 µM, stronger effect = higher value] (inactive) |  |
| Cc1ccc(Cl)c(Nc2ccccc2C(=O)O)c1Cl | -2.77% [at 35.3 µM, stronger effect = higher value] (inactive) |  |
